# In the supplement of paper PMC8728848:
# This excerpt belongs to a sample that is enriched for the strongest signals.
# Key:
# Test in all cases: glycan array binding signal (z-score within array); higher = stronger binding
# Conditions in all cases: glycan notation: IUPAC condensed, linker removed
# [1] = system: Neu5Ac(a2-3)Gal(b1-4)Glc
# Method in brief: (§1)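 Glycan array data came from 3228 arrays in the Consortium for Functional Glycomics database, and only arrays with an available protein sequence were kept. Glycan names were put into IUPAC-condensed notation, and columns mapping to the same glycan were averaged. The binding signal is a within-array Z-score, averaged across arrays of one protein sequence run at different concentrations or buffers and across linkers. A negative Z-score can be read as non-binding.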
# [2] = system: Neu5Ac(a2-3)Gal(b1-4)[Fuc(a1-3)]GlcNAc(b1-6)[Neu5Ac(a2-3)Gal(b1-3)]GalNAc
# Method in brief: as §1
# [3] = system: Neu5Ac(a2-3)GalNAc
# Method in brief: as §1
# [4] = system: Neu5Ac(a2-3)Gal(b1-4)[Fuc(a1-3)]GlcNAc(b1-3)GalNAc
# Method in brief: as §1
# [5] = system: Neu5Ac(a2-6)Gal(b1-3)GlcNAc(b1-3)[Gal(b1-4)GlcNAc(b1-6)]Gal(b1-4)Glc
# Method in brief: as §1
# [6] = system: Neu5Ac(a2-6)Gal(b1-4)GlcNAc(b1-2)Man(a1-3)[Neu5Ac(a2-6)Gal(b1-4)GlcNAc(b1-2)Man(a1-6)]Man(b1-4)GlcNAc(b1-4)[Fuc(a1-6)]GlcNAc
# Method in brief: as §1
# [7] = system: Neu5Ac(a2-3)Gal(b1-4)[Fuc(a1-3)]GlcNAc(b1-6)[Gal(b1-3)]GalNAc
# Method in brief: as §1
# [8] = system: Neu5Ac(a2-3)Gal6S(b1-4)GlcNAc
# Method in brief: as §1
# [9] = system: Neu5Ac(a2-3)[GalNAc(b1-4)]Gal(b1-4)Glc
# Method in brief: as §1
# [10] = system: Neu5Ac(a2-3)[Neu5Ac(a2-6)]GalNAc
# Method in brief: as §1
# [11] = system: Neu5Ac(a2-6)Gal(b1-4)GlcNAc(b1-2)Man(a1-3)[GlcNAc(b1-2)Man(b1-4)GlcNAc(b1-2)Man(a1-6)]Man(b1-4)GlcNAc(b1-4)GlcNAc
# Method in brief: as §1
# [12] = system: Neu5Ac(a2-3)Gal(b1-4)[Fuc(a1-3)]GlcNAc(b1-3)Gal(b1-4)[Fuc(a1-3)]GlcNAc(b1-3)Gal(b1-4)Glc
# Method in brief: as §1
# [13] = system: Neu5Ac(a2-3)Gal(b1-4)[Fuc(a1-3)]GlcNAc6S(b1-3)Gal(b1-4)Glc
# Method in brief: as §1
# [14] = system: Neu5Ac(a2-6)Gal(b1-4)GlcNAc(b1-2)Man(a1-3)[Neu5Ac(a2-6)Gal(b1-4)GlcNAc(b1-2)Man(a1-6)]Man(b1-4)GlcNAc(b1-4)GlcNAc
# Method in brief: as §1
# [15] = system: Neu5Ac(a2-3)Gal(b1-4)GlcNAc
# Method in brief: as §1
# [16] = system: Neu5Ac(a2-3)Gal(b1-4)[Fuc(a1-3)]GlcNAc(b1-3)Gal(b1-4)GlcNAc
# Method in brief: as §1
# [17] = system: Neu5Ac(a2-3)Gal(b1-4)[Fuc(a1-3)]GlcNAc
# Method in brief: as §1
# [18] = system: Neu5Ac(a2-3)Gal(b1-4)[Fuc(a1-3)]GlcNAc(b1-3)Gal(b1-4)[Fuc(a1-3)]GlcNAc(b1-3)Gal(b1-4)[Fuc(a1-3)]GlcNAc
# Method in brief: as §1
# [19] = system: Neu5Ac(a2-3)Gal6S(b1-4)[Fuc(a1-3)]GlcNAc6S(b1-3)Gal(b1-4)Glc
# Method in brief: as §1
# [20] = system: Neu5Ac(a2-6)Gal(b1-4)GlcNAc(b1-2)Man(a1-3)[Neu5Gc(a2-6)Gal(b1-4)GlcNAc(b1-2)Man(a1-6)]Man(b1-4)GlcNAc(b1-4)GlcNAc
# Method in brief: as §1
substance,measurement,setting,value
Actinohivin (Actinomycete K97),glycan array binding signal (z-score),[1],0.053
same,glycan array binding signal (z-score),[2],-0.02
"BambL (Burhholderia ambifaria), Q0B4G1",glycan array binding signal (z-score),[3],-0.313
"Wza (Escherichia coli), P0A930",glycan array binding signal (z-score),[4],1.12
same,glycan array binding signal (z-score),[5],0.652
same,glycan array binding signal (z-score),[6],-0.578
AgI/IIC123-GFP (Streptococcus mutans),glycan array binding signal (z-score),[7],0.09
"SpGH101 (Streptococcus pneumoniae), Q8DR60",glycan array binding signal (z-score),[4],1.68
same,glycan array binding signal (z-score),[8],-0.178
same,glycan array binding signal (z-score),[9],-0.199
same,glycan array binding signal (z-score),[10],-0.195
same,glycan array binding signal (z-score),[5],-0.168
same,glycan array binding signal (z-score),[11],0.015
"MIC3-MAR5 (Eimeria tenella), B6VCV4",glycan array binding signal (z-score),[12],0.92
same,glycan array binding signal (z-score),[13],2.08
same,glycan array binding signal (z-score),[14],1.71
Epa22,glycan array binding signal (z-score),[15],0.352
same,glycan array binding signal (z-score),[2],0.118
same,glycan array binding signal (z-score),[8],-0.771
same,glycan array binding signal (z-score),[5],-0.487
LcI (Legionella pneumophila),glycan array binding signal (z-score),[16],0.401
same,glycan array binding signal (z-score),[10],-0.437
"SiiE (Salmonella typhimurium), A0A0H3NVH0",glycan array binding signal (z-score),[1],2.39
same,glycan array binding signal (z-score),[17],0.224
AgI/II Vhelical-GFP (Streptococcus mutans),glycan array binding signal (z-score),[18],-0.178
same,glycan array binding signal (z-score),[2],-0.178
"MIC3-MAR1b (Eimeria tenella), B6VCV4",glycan array binding signal (z-score),[1],-0.453
same,glycan array binding signal (z-score),[17],-0.346
same,glycan array binding signal (z-score),[19],0.282
same,glycan array binding signal (z-score),[14],4.75
same,glycan array binding signal (z-score),[20],0.504
